Compound activity (PubChem BioAssay)
Most compounds without a hit are left out; they make up all but 1.5% or so of the library.
Coupling enz: inhibits coupling enzyme system, counter-screen for aldolase hits. activity change, negative = inhibition, % at 58.2 µM, hits read low. 0.67% of 290,000 active. coupling enzyme system counterscreen, AmpLite Red fluorescence; in the data active means activity change below about -30%
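Activity here indicates interference with the coupling reaction, not aldolase inhibition. Compounds at 57.5 uM final met coupling enzymes for 10 min at RT; substrate and AmpLite Red detection followed, with a 525/598 nm fluorescence read after 20 min.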
GALK inh: galactokinase (human) inhibition; 0.007% of 270,000 active; Potency, µM (doses to about 57.5 µM), inactives show top-dose activity change, negative = inhibition, usual class: inhibitors; AID 1868; Purified GALK, Kinase-Glo residual ATP luminescence; P51570; further: potency means the concentration at half of the fitted maximal effect
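Luminescence from leftover ATP (Ultra-Glo luciferase/luciferin) served as read-out after a 1 h room-temperature reaction of 5 nM GALK with 35 uM ATP and 100 uM galactose.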
TrxR1 inh: rat TrxR1 inhibition | O89049 | recombinant rTrxR1, NADPH fluorescence consumption, selenite substrate | Potency, µM (doses to about 114 µM), for the others: at the top dose activity change, negative = inhibition, usual class: inhibitors | 1% of 390,000 active | AID 588453; further: potency means the concentration at half of the fitted maximal effect; nearly all actives have a fitted effect of over 65% in size
Target sequence (O89049 whole entry, looked up): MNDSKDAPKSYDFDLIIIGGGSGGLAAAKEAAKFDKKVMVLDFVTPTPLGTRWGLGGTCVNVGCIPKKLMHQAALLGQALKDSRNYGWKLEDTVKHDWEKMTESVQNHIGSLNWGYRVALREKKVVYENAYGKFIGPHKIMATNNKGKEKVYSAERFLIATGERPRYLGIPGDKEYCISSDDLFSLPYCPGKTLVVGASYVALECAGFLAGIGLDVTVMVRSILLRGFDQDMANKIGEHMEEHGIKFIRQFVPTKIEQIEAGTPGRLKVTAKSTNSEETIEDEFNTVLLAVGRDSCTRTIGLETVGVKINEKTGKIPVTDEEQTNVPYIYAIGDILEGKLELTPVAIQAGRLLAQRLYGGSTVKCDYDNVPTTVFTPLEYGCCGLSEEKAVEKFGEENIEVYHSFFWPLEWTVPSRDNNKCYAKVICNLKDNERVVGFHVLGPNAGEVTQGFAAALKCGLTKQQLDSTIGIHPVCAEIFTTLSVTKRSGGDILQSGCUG
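Rat TrxR1 (90 nM in the dispensed reagent) was pre-reduced with 400 uM NADPH for 5 min at room temperature, then incubated with compound for 15 min. After 400 uM selenite was added, NADPH fluorescence (Ex 340/Em 450 nm) was followed for 8 min.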
USP1-UAF1 inh: USP1/UAF1 (human) deubiquitinase inhibition. O94782. 0.23% of 390,000 active. recombinant USP1/UAF1, Ub-Rhodamine cleavage fluorescence. AID 743255. Potency, µM (titrated, usually from 57.1 µM), for the others: at the top dose activity change, negative = inhibition, hits mostly inhibitors; further: potency means the concentration at half of the fitted maximal effect; nearly all actives have a fitted effect of over 60% in size
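In this screen, compounds sit with the deubiquitinase complex (1nM) for 15 min at room temperature before Ub-Rho is added at 150nM final. Fluorescence rise is then followed for 6 reads every 60 seconds.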
TrxR1 substrate: substrates of rat thioredoxin reductase 1. O89049. purified TrxR1 substrate turnover, NADPH consumption readout. Potency, µM (doses to about 114 µM), inactives show at the highest dose activity change, negative = substrate turnover. 0.01% of 390,000 active. AID 588456; further: potency means the concentration at half of the fitted maximal effect; nearly all actives have a fitted effect of over 50% in size
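Rat TrxR1, dispensed at 90 nM, was prereduced with 400 uM NADPH (final) for 5 min at ~22 deg C, then incubated with compound 15 min before 400 uM selenite. A first-read NADPH fluorescence drop versus no-compound background flagged substrates.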
* marks the source's active call; other numbers are inactive results; ? = inconclusive; nt = no result given; [ ] = dose if it differs, or a comment. Unless noted, the call rests on the fitted dose curve; in most records, active means well fitted curve in the direction sought with a large enough effect; inconclusive means small, poorly fitted or top-dose-only effect, or another doubt; inactive means no such curve, though single readings can be large; an effect the other way counts as inactive or inconclusive. On the % scale 0 is the no-effect control and ±100 the full control effect.

SMILES	Coupling enz	GALK inh	TrxR1 inh	USP1-UAF1 inh	TrxR1 substrate
COc1ccc(NC(=O)N2CCc3nc(COc4ccccc4)c4c(c3C2)CO[C@@H](C)C4)cc1	3	nt	nt	nt	nt
O=C(O)c1cc(O)c2c(c1)[C@H]([C@H]1c3cc(C(=O)O)cc(O)c3C(=O)c3c(O[C@@H]4OC(CO)C(O)C(O)C4O)cccc31)c1cccc(O[C@@H]3OC(CO)C(O)C(O)C3O)c1C2=O (stereo not given in full)	-39*	nt	nt	nt	nt
O=c1[nH]c2ccccc2nc1Cc1ccccc1	-3	-1%	-17%	-26%	8%
CSCC[C@H](N)C(=O)N[C@@H](CO)C(=O)N[C@@H](CCCN=C(N)N)C(=O)N1CCC[C@H]1C(=O)N[C@@H](C)C(=O)N[C@@H](CS)C(=O)N1CCC[C@H]1C(=O)N[C@@H](CC(N)=O)C(=O)N[C@@H](CC(=O)O)C(=O)N[C@@H](CCCCN)C(=O)N[C@@H](Cc1ccc(O)cc1)C(=O)N[C@@H](CCC(=O)O)C(=O)O	0	nt	nt	nt	nt
Cc1nc2ccccc2nc1-c1csc(-c2ccccc2)n1	nt	nt	?	nt	0%
Cc1ccc2nc3c(nc2c1C)CCCC3	0	3%	8%[57.1 µM]	-16%	13%[57.1 µM]
COCCNC(=O)CS(=O)Cc1nc(-c2ccccc2C)oc1C (stereo not given)	3	2%	16µM*	-11%	7%
CC1=C(C#N)c2nc(N)c(C#N)c(C)c2/C1=C\c1ccc(OCC(=O)O)c(Cl)c1	-12	-13%	50µM*	-24%	10%
N#C/C(=C\c1ccc(-c2ccc(C(=O)O)cc2)o1)c1nc2ccccc2[nH]1	7	0%	10%[57.1 µM]	28µM*	-10%
CC(C)c1nnc(NC(=O)CCS(=O)(=O)c2nc(-c3cccs3)cc(C(F)(F)F)n2)s1	4	-1%	35µM*	-11%	14%
COC(=O)CS(=O)(=O)c1nnc([C@H](Cc2ccccc2)NC(=O)OC(C)(C)C)o1	-1	4%	1.3µM*	-20%	1%
CNc1ccc(/C=C2\C=Cc3ccccc32)cc1Cl	nt	nt	-24%	nt	-10%
CCOP(=O)(OCC)C(C#N)=C1SCN(c2ccc(Cl)cc2)CS1	1	0%	13µM*	-18%	-8%
COc1ccc(C(C)=O)cc1CC(=O)NC1CCCCCC1	1	0%	5%	-16%	-3%
CCc1ccc(NC(=O)CC2C(=O)OCCN2CC)cc1 (stereo not given)	nt	nt	6.3µM*	-19%	10%[11.4 µM]
Cc1ccc2nc(N(CCCN(C)C)C(=O)c3sc4ccccc4c3Cl)sc2c1	2	-1%	50µM*	-15%	-7%
Cc1cccc(S(=O)(=O)Nc2ccc(C)c3c2OC(C)(C)C3)c1	-44*	-3%	6%	-15%	-3%
CC(=O)c1ccc(C2CC34CNS(=O)(=O)C3CC2O4)cc1 (stereo not given)	6	nt	28µM*	nt	-2%
COc1ccc(NC(=O)CCS(=O)(=O)c2nc(-c3cccs3)cc(C(F)(F)F)n2)cc1	nt	nt	13µM*	-5%	13%[2.29 µM]
Cc1ccnc2ccc(Br)cc12	nt	nt	-3%	nt	5%
C=C1NN(Cc2ccccc2)C(=O)N1c1ccc(OC)cc1	nt	nt	10%	nt	-2%
Cc1[nH]c2ccccc2c1C(c1ccccn1)c1c(C)[nH]c2ccccc12	-71*	1%	40µM*	-12%	-2%
Cc1ccc(S(=O)(=O)N[C@H](C(=O)Oc2ccc3c(C(F)(F)F)cc(=O)oc3c2)c2ccccc2)cc1	8	2%	-18%[57.1 µM]	-11%	28%[57.1 µM]
CC1/C=C/C=C/C=C/C=C/C=C/C=C/C=C/C(OC2OC(C)C(O)C(N)C2O)CC2O[C@@](O)(CC(O)CC(O)C(O)CCC(O)CC(O)CC(=O)OC(C)[C@H](C)C1O)CC(O)C2C(=O)O (stereo not given in full)	-6	nt	nt	nt	nt
Cc1ccc(-n2c(SCC(=O)NCC3CCCO3)nnc2-c2ccoc2C)cc1 (stereo not given)	2	1%	9%	-13%	8%
SMILES	Coupling enz	GALK inh	TrxR1 inh	USP1-UAF1 inh	TrxR1 substrate
CCCn1c(CC)nc([N+](=O)[O-])c1S(=O)(=O)c1ccccc1	0	2%	0.32µM*	-17%	18%
CC(=O)c1cccc(NC(=S)NC(=O)c2cncc(Br)c2)c1	2	4%	22µM*	5%	-9%
CCN(C(=O)COC(=O)/C=C/c1ccc(F)cc1)C1CCCCC1	nt	nt	4%	-8%	-3%
O=c1[nH]c2cc3c(cc2cc1CN(Cc1cccnc1)Cc1nnnn1Cc1ccco1)OCCO3	-13	-2%	11µM*	-1%	56%
O=C(NCc1ccccc1)c1ccc2nc(-c3ccco3)c(-c3ccco3)nc2c1	-19	-1%	?	?	-5%
COc1ccc2c(c1OC)C(Cc1ccccc1)N1CCc3cc4c(cc3C1C2)OCO4 (stereo not given)	-13	nt	nt	nt	nt
O=C1c2ccccc2C(=O)c2c(O)ccc(O)c21	-17	nt	nt	nt	nt
